Data on 22 compounds can be found in PubChem BioAssay (NCATS).

The structures appear in SMILES notation. Results filed as inconclusive are left out. Values without a mark were called inactive. The source made the active and inactive calls. Unless noted, the call rests on the fitted dose curve; in most records, active means well fitted curve in the direction sought with a large enough effect; inconclusive means small, poorly fitted or top-dose-only effect, or another doubt; inactive means no such curve, though single readings can be large; an effect the other way counts as inactive or inconclusive.

Assay [1] has as its target Cytochrome P450 1A2 (Homo sapiens) (UniProt P05177). Description: p450-cyp1a2 (AID 410; calls by dose curve). Summed up: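 Inhibition was calculated relative to 57 uM furafylline (full inhibition). The reaction used human CYP1A2 at 20nM with Luciferin-ME at its Km, 100uM, driven by an NADPH-regenerating system for 60 min at room temperature.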
Assay [2] can be described thus: NFAT Signaling Pathway (AID 444; active means well fitted curve in either direction with a large enough effect, not every such curve was filed as active). The following applies: Jurkat NFAT-bla M1, carbachol, beta-lactamase ratio, 5 h. Summed up: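 Read-out: CCF4 FRET ratio (460 nm/530 nm) after 1 h RT dye loading, used for %activity and AC50 from titration series. Cells: Jurkat NFAT-β-lactamase/M1 line, treated with compound plus 1 uM carbachol for 5 h, 37 °C.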
For assay [3], the target named is Cytochrome P450 3A4 (Homo sapiens) (UniProt P08684). Description: qHTS Assay for Inhibitors and Substrates of Cytochrome P450 3A4 (AID 884). Summed up:
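20 nM human CYP3A4 with 25 uM Luciferin-PPXE (at KM) in 200 mM KPO4, preincubated 10 min with compound; NADPH regeneration started a 60 min RT reaction. Luciferin detected by luminescence, normalized to 57 uM ketoconazole as full inhibition.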

Assay [4] has as its target Ubiquitin carboxyl-terminal hydrolase 1 (Homo sapiens) (UniProt O94782). Description: Inhibitors of USP1/UAF1: Pilot qHTS (AID 504865). Summed up: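 Deubiquitinase activity followed as kinetic rhodamine fluorescence release from 150 nM Ub-Rho. 1 nM USP1/UAF1 with compound, after 15 min room-temperature preincubation, in HEPES pH 7.8 buffer containing TCEP, EDTA, BSA and Tween-20.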
A general note: qHTS replaces the single test concentration by a dilution series.

For assay [5], the target named is Cytochrome P450 2D6 (Homo sapiens) (UniProt P10635). Briefly: qHTS Assay for Inhibitors and Substrates of Cytochrome P450 2D6 (AID 891). Summed up: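 Human CYP2D6 (5 nM) with 30 uM Luciferin-ME EGE (at Km) in 100 mM KPO4, compound preincubated 10 min, then NADPH regeneration system for 60 min at room temperature. Luciferin read by luminescence; normalized to 1.43 uM quinidine.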

Assay [6] is described as follows: G06 Cancer Cell Toxicity qHTS against the NCATS CANVASS Library (AID 1347368). In short, it runs like this: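 Cytotoxicity toward canine glioma G06 cells is scored from cellular ATP via luminescence after 72 hr compound exposure at 500 cells/well.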
Assay [7] is described as follows: qHTS for Hypoxia signaling pathway (HIF-1) antagonists against the NCATS CANVASS Library (AID 1347374). Summed up:
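HRE-bla ME-180 cells (2,000/well, 0.5% dialyzed FBS) were pre-incubated 5 h, then given an 11-point compound series plus CoCl2 (60 uM solution as added) for 17 h at 37C. CCF4 β-lactamase read (ex 405, em 460/530 nm) after 2 h at RT.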

Assay [8] is described as follows: qHTS for Hypoxia signaling pathway (HIF-1) agonists against the NCATS CANVASS Library (AID 1347375). Summed up: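 Inducers of HIF-1 signaling were detected in ME-180 cells bearing an HRE-driven beta-lactamase reporter after 17 h compound exposure. Activity came from CCF4-AM FRET emission ratio (460/530 nm) in qHTS format.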
Assay [9] is described as follows: qHTS for Inflammasome Signaling Inhibitors: IL-1-beta AlphaLISA screen against the NCATS CANVASS Library (AID 1347379). Summed up:
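Human THP-1 cells were pretreated 1 hr at 37 °C with compounds (up to 57.5 uM final), then stimulated with LPS (250 ng/mL final) and ATP (1.25 mM final). Secreted IL-1B was read by AlphaLISA after 16 hr.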

A short description of assay [10]: qHTS for Antimalaria activity screened against the NCATS CANVASS Library (AID 1347380). In short, it runs like this:
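Growth inhibition of asexual erythrocytic P. falciparum Dd2 was quantified by SYBR Green DNA staining. Cultures grew 72 h with compound (11-point series) in hypoxic gas at 37C; lysis and staining lasted 18 h.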

Assay [11] is described as follows: qHTS for activators of Nrf2/ARE signaling pathway screened against the NCATS CANVASS Library (AID 1347391). In short, it runs like this:
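Cells carrying an ARE-driven beta-lactamase reporter (HepG2 background) are dosed for 16 h, then stained with CCF4. Cell viability in the same wells is measured by CellTiter-Glo luminescence.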

Assay [12] in a line: qHTS for inhibitors of Wild type Zika virus screened against the NCATS CANVASS Library (AID 1347396). Summed up: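 Vero 766 (African green monkey) cells, 1000 per well, attached overnight, then compounds were added in an 11-point series before wild-type Zika virus infection. After 72 h at 37C, cell viability was read as CellTiter Glo luminescence.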
Assay [13] is described as follows: qHTS for inhibitors of Rabies Virus screened against the NCATS CANVASS Library (AID 1347402; calls by dose curve).
Assay [14] is described as follows: SDT Cancer Cell Toxicity qHTS against the NCATS CANVASS Library (AID 1347365). In short, it runs like this:
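Dispense 500 SDT cells per well; pin-transfer compounds; incubate 72 hr at 37C, 5% CO2, 95% RH; add CellTiterGlo and read luminescence.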

The nature of assay [15]: qHTS for inhibitors of ER calcium dysfunction: SERCaMP assay screened against the NCATS CANVASS Library (AID 1347393). In short, it runs like this: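 Thapsigargin-induced ER calcium depletion drives GLuc-SERCaMP secretion from SH-SY5Y cells; compounds given 16 h beforehand were scored by lowered coelenterazine luminescence after 4 h challenge.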

Sequence of Cytochrome P450 3A4 (Homo sapiens) (P08684 whole entry, looked up): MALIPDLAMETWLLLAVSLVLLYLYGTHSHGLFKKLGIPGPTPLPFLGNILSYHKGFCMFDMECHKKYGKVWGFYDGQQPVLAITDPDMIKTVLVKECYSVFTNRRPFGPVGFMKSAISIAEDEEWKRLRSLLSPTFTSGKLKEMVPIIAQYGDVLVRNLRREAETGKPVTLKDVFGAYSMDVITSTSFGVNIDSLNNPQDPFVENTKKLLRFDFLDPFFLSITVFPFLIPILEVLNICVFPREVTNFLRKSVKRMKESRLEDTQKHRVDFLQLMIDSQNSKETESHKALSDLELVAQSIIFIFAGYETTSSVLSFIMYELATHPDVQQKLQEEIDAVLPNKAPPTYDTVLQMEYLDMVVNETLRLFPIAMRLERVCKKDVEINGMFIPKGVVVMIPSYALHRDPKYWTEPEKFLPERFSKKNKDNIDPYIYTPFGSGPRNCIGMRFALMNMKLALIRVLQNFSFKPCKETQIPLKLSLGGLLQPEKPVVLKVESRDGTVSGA
Sequence of Ubiquitin carboxyl-terminal hydrolase 1 (Homo sapiens) (O94782 whole entry, looked up): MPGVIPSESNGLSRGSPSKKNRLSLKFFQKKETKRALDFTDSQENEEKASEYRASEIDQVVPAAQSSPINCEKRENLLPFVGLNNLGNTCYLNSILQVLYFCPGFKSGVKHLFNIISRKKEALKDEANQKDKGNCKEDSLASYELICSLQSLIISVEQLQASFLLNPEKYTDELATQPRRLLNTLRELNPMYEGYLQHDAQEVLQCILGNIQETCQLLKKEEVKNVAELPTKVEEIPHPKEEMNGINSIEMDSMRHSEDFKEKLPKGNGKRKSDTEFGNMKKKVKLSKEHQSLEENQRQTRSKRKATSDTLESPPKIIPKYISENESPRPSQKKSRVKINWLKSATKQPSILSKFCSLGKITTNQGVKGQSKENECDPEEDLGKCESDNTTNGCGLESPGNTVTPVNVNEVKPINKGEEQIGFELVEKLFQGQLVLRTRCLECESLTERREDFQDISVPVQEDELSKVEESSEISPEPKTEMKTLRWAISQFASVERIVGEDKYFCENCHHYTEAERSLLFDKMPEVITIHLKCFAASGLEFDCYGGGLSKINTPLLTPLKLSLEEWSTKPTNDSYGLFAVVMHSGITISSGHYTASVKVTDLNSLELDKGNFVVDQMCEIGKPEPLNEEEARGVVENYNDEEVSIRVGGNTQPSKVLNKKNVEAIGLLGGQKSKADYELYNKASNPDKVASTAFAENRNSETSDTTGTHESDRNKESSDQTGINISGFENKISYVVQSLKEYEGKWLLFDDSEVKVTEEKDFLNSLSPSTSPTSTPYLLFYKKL
Sequence of Cytochrome P450 1A2 (Homo sapiens) (P05177 whole entry, looked up): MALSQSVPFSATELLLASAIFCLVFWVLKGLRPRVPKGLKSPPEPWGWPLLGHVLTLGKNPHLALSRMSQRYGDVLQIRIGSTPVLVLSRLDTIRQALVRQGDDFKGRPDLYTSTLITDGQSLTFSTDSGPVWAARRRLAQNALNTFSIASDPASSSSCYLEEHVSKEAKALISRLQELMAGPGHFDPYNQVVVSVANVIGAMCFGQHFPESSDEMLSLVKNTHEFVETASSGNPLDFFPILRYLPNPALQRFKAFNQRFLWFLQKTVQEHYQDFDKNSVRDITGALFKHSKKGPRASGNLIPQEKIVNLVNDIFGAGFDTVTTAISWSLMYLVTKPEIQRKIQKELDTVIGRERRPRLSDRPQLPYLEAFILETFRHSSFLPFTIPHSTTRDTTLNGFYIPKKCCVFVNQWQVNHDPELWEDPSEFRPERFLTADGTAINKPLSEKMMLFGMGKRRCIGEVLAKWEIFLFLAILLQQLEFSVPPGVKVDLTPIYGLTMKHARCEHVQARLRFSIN
Sequence of Cytochrome P450 2D6 (Homo sapiens) (P10635 whole entry, looked up): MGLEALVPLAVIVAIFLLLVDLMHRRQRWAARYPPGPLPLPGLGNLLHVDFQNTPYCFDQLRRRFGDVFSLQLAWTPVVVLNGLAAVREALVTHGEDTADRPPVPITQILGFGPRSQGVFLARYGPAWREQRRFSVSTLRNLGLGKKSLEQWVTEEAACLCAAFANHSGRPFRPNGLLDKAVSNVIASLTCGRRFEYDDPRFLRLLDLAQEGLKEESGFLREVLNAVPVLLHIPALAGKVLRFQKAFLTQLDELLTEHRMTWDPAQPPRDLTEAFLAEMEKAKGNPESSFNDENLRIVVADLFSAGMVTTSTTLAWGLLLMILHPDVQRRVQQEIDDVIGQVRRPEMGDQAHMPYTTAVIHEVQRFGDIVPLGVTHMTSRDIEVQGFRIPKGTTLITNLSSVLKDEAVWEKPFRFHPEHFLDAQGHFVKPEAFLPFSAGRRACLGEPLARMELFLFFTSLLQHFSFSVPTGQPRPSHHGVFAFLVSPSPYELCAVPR

`O=C(O)c1ccccc1-c1c2cc(Br)c(=O)cc-2oc2[c]([Hg])c(O)c(Br)cc12`: the figures for the Potency in assay [1] and in assay [3] were 15.8 µM (active) and 25.1 µM (active), respectively. Moreover, the activity change, negative = inhibition in [2] (at 17.2 µM (top of the series)) is -24.9%. Further, the Potency result in assay [4] was “inactive”.

As for `O[C@H]1CCCC[C@H]1N1CCC(c2ccccc2)CC1`, the Potency entry in assay [4] is “inactive”.

`CC(C)n1cnc2c(C(=O)N[C@H]3CN4CCC3CC4)cc(Cl)cc21`: the Potency result in [3] and in assay [4] was “inactive” throughout.

As to `C=CCN1CC[C@]23c4c5ccc(O)c4O[C@@H]2C(=O)CC[C@]3(O)[C@H]1C5`, in assay [2] (at 17.2 µM (top of the series)), the activity change, negative = inhibition was -9.64%. Further, in assay [4], the Potency result is “inactive”.

As to `CCN1C[C@]2(COC)[C@H](O)C[C@H](OC)[C@]34C1C([C@H](OC)[C@H]23)[C@]1(OC(C)=O)C2[C@@H](OC(=O)c3ccccc3)C(O)(C[C@H]24)[C@@H](OC)[C@@H]1O`, the Potency entry in [4] is “inactive”.

`CC(C)C[C@H]1C(=O)N2CCCC2[C@]2(O)O[C@](NC(=O)[C@@H]3C=C4c5cccc6[nH]cc(c56)CC4N(C)C3)(C(C)C)C(=O)N12` (stereo partly drawn): the Potency in [3] was 1 µM (active).

Consider `C[C@@H]1O[C@H](O[C@@H]2C[C@@H](O)[C@]3(CO)[C@H]4[C@H](O)C[C@]5(C)[C@@H](C6=CC(=O)OC6)CC[C@@]5(O)[C@@H]4CC[C@]3(O)C2)[C@@H](O)[C@H](O)[C@H]1O`, for which the Potency in assay [5] is 0.0501 µM (active). For the same compound, the Potency result in assay [4] was “inactive”.

As to `N#CC(C#N)=NNc1ccc(OC(F)(F)F)cc1`, the Potency in assay [3] is 5.01 µM (active).

With `O=C(CCCN1CCC2(CC1)C(=O)N(Cc1cccc(F)c1)CN2c1ccccc1)c1ccc(F)cc1`, in assay [5], the Potency is 3.16 µM (active).

As for `CC[C@@H]1CN2CC[C@@]3(O)C(=Nc4cccc(OC)c43)[C@@H]2C[C@@H]1/C(=C\OC)C(=O)OC`, the Potency entry in [6], in assay [7], in [8], in assay [9], in assay [11] and in [12] was “inactive” throughout. The Potency in assay [10] was 14.9 µM (active). Further, the call in assay [13] was inactive.

In the case of `CC1=CC(=O)C2=C(C)C[C@H](O)[C@@H]3[C@H](OC(=O)[C@@H]3C)[C@@H]12`, the Potency entry in assay [14], in [6] and in assay [12] was “inactive” each time. Further, the Potency is 13.2 µM (active) in [11] and 34.3 µM (active) in assay [15]. The compound was classed as inactive in assay [13].

As for `C[C@]12CC(O)C3[C@@H](CCC4C[C@@H](O)CC[C@@]43CO)[C@@]1(O)CCC2C1=CC(=O)OC1` (stereo partly drawn), the Potency in assay [14] is 2.64 µM (active). Besides, the Potency entry in [7], in assay [8], in assay [9], in [10], in assay [15] and in [12] was “inactive” throughout. For the same compound, the compound was classed as inactive in [13].

For the compound `CC(=O)O[C@@H]1CN2CCC1CC2`, the Potency entry in assay [1] is “inactive”.

On to `CCN1C[C@]2(C)CC[C@H](O)[C@]34C1C(C[C@H]23)[C@@]12CC[C@H](CC14)[C@](O)(COC(=O)c1ccc(OC)c(OC)c1)[C@H]2O` (stereo partly drawn), for which the Potency entry in assay [7], in assay [8], in [9], in assay [10], in assay [11] and in assay [12] was “inactive” throughout. For the same compound, the Potency in assay [15] is 10.8 µM (active). Moreover, in assay [13], the compound was called inactive.

Turning to `C[C@@H](Cc1ccc(OCC(=O)O)cc1)NC[C@H](O)c1cccc(Cl)c1`, in [2] (at 38 µM (top of the series)), the activity change, negative = inhibition is -11.2%. The Potency entry in [4] was “inactive”.

`C=C(C)[C@H]1C2C(=O)O[C@H]1[C@H]1OC(=O)[C@@]34O[C@@H]3C[C@]2(O)[C@@]14C`: in assay [4], the Potency entry was “inactive”.

`CC[N@@+]1([O-])C[C@]2(C)CC[C@@H](O)[C@@]34C5C[C@H]6CC[C@@]5(C(C[C@H]23)C41)[C@H](O)[C@@]6(O)CO` (stereo partly drawn): the Potency result in assay [14], in [6], in assay [7], in assay [8], in [9] and in [10] was “inactive” in each case. Also, the Potency entry in assay [11], in [15] and in assay [12] was “inactive” throughout. In addition, the call in assay [13] was inactive.

Consider `CCC(=O)CCCCC[C@@H]1NC(=O)[C@H]2CCCCN2C(=O)[C@H]([C@@H](C)CC)NC(=O)[C@H](Cc2cn(OC)c3ccccc23)NC1=O`, for which the values for the Potency in assay [14], in [6] and in assay [10] were 1.05 µM (active), 0.743 µM (active) and 0.0334 µM (active), respectively. Moreover, the Potency entry in [7], in assay [8], in assay [11] and in assay [15] was “inactive” each time.

As to `CC1=CC2CC[C@@H]3[C@@H](C)C[C@H](C)[C@@H](C1)N23` (stereo partly drawn), the Potency entry in assay [14], in assay [6], in assay [7], in assay [8], in assay [9] and in assay [11] was “inactive” throughout. In addition, the Potency entry in assay [15] and in assay [12] was “inactive” throughout. Moreover, the compound was called inactive in [13].

`C[C@@H]1CC[C@@H](c2ccoc2)N2C[C@@]3(CC[C@@H]12)CS[C@@]1(CC[C@H]2[C@H](C)CC[C@@H](c4ccoc4)N2[C@@H]1O)C3`: the Potency in assay [14] is 6.62 µM (active); in assay [6] it was 7.43 µM (active); in [8] it was 8.38 µM (active); in assay [9] it was 8.63 µM (active); in [10], 1.88 µM (active).

Regarding `c1ccc2c3c([nH]c2c1)CNCC3`, the activity change, negative = inhibition in assay [2] (at 17.2 µM (top of the series)) was 11%. The Potency result in assay [6], in assay [9], in assay [10], in assay [11] and in assay [12] was “inactive” each time. The compound was called inactive in assay [13].

Turning to `O=C(O)Cc1cccnc1C(=O)O`, in assay [4], the Potency entry is “inactive”.
